From PubChem BioAssay
DRD3 agonist: activates the human D3 dopamine receptor. D3R DiscoveRx beta-arrestin cells, luminescence, 90 min. max activation, %. P35462. AID 652048. 0.58% of 410,000 active; in the data active = max activation above about 30%; also: 0% is about no effect
Target sequence (P35462 whole entry, looked up): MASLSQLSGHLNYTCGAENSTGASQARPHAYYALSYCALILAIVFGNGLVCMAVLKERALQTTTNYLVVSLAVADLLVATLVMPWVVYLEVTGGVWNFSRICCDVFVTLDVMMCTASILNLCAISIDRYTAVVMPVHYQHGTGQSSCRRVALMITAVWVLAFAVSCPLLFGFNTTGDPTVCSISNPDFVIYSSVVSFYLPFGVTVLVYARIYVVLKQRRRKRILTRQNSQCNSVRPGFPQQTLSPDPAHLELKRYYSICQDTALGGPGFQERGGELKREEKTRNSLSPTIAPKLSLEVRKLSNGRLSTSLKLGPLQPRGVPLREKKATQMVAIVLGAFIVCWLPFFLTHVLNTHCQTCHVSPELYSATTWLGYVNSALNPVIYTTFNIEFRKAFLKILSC
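Cells at 1500/well, incubated overnight, then treated with pinned compounds (dopamine as control) for 90 min at 37 degrees C. DiscoveRx reagent added for 30 - 60 minutes at room temperature; luminescence read.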
HepG2 viability: HepG2 cytotoxicity, counter-screen for TGF-b inhibitors; Potency, µM (titrated, usually from 46.1 µM), inactives show at the top dose activity change, negative = cytotoxicity, hits mostly cytotoxic; 0.76% of 410,000 active; HepG2 CAGA-GFP viability, ATP luminescence, 18 h; also: potency is read from the fitted curve at half-maximal effect
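CellTiter-Glo luminescence gave cytotoxicity after 18 hours at 37 degrees C. The cells were HepG2 CAGA-GFP in 1% FBS DMEM, stimulated with 500 pg/mL TGF-beta after compound addition. %Activity was normalised to no-cell wells (complete cell-killing) and DMSO (no toxicity), and curves were fitted and classified.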
D3 antag: antagonists of human D3 dopamine receptor; P35462; max response, negative = inhibition, %; 2.5% of 360,000 active; D3R cells, DiscoveRx beta-arrestin luminescence, antagonist mode; stronger effect = lower value; AID 652054; in the data active = max response below about -50%; inconclusive = no clear call, values can overlap the other calls; also: % is scaled to controls: 0 for no effect and ±100 for the full control effect
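Cells plated overnight at 1500 cells/well, then exposed to library compounds with dopamine controls for 90 minutes at 37 degrees C. DiscoveRx reagent added for 30–60 minutes at room temperature; luminescence read, quantitative HTS format.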
ATXN2 expr inh: ATXN2 expression inhibition | Potency, µM (doses to about 57 µM), without a hit: at the highest dose activity change, negative = inhibition, usual class: inhibitors | HEK-293 ATXN2-luciferase reporter, luminescence, 24 h | AID 1745845 | 0.72% of 360,000 active; also: potency is read from the fitted curve at half-maximal effect; % is scaled to controls: 0 for no effect and ±100 for the full control effect; nearly all actives have a fitted effect of over 55% in size
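qHTS (up to 57 uM final) was run with 24 h compound exposure of reporter cells at 37 °C. Each well was multiplexed: SteadyGlo luminescence measured ATXN2-luciferase expression after a fluorogenic Gly-Phe-AFC viability readout (25 uM final).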
ATXN viability: reduces viability in counter-screen for ATXN expression inhibitors; S2 cells (HEK-293 line with an ATXN2-luciferase reporter) viability, CellTiter-Fluor protease fluorescence, 24 h; Potency, µM (doses to about 56.7 µM), hits mostly cytotoxic; 0.49% of 400,000 active; also: potency is read from the fitted curve at half-maximal effect; nearly all actives have a fitted effect of over 40% in size
TGFb SMAD3 inh: TGF-b pathway inhibition | HepG2 CAGA-GFP TGF-b/SMAD3 reporter, GFP fluorescence, 18 h; TGF-beta stimulated, 500 pg/mL final | Potency, µM (titrated, usually from 46.1 µM), inactives show at the highest dose activity, negative = inhibition, actives largely listed as inhibitors | 1.2% of 410,000 active | AID 588855; also: potency is read from the fitted curve at half-maximal effect; % is scaled to controls: 0 for no effect and ±100 for the full control effect; nearly all actives have a fitted effect of over 65% in size
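GFP signal (ex488/em500-530) from TGF-beta-stimulated HEPG2 CAGA-GFP cells, 500 pg/mL final, 18 h at 37 degrees C in DMEM plus 1% FBS, normalized to unstimulated and DMSO-stimulated controls.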
* hit, by the source's call; i = inactive; ? = inconclusive; nt = not tested or not shown; ! = repeats disagree. A selection: hits, their analogues and other compounds. The true share with any hit is near 4.7%. Unless noted, calls follow the shape of the dose curve; as a rule, active = well fitted curve in the direction sought with a large enough effect; inconclusive = small, poorly fitted or top-dose-only effect, or another doubt; inactive = no such curve, though single readings can be large; an effect the other way counts as inactive or inconclusive.

SMILES	DRD3 agonist	HepG2 viability	D3 antag	ATXN2 expr inh	ATXN viability	TGFb SMAD3 inh
O=C(O)CCNc1cc(N2CCc3ccccc3CC2)nc(-c2ccccn2)n1	nt	nt	nt	-20.8%	nt	nt
CCOC(=O)c1ccc(NC(=S)NC2CC(C)(C)NC(C)(C)C2)cc1	2.7	11.2µM*	1.7	?	?	?
CCOc1ccccc1NC(=O)C(NS(=O)(=O)c1ccc2c(c1)CCC(=O)N2)c1ccccc1 (centres undefined)	-6.4	144.2%	nt	3.4%	i	146.9%
Cc1ccc2c(=O)c3cccc(CC(=O)O)c3oc2c1C	nt	nt	nt	24.3µM*	nt	nt
OCCO[C@@H]1[C@@H](O)[C@H](O)[C@@H](CO)O[C@@H]1O	7.4	nt	nt	nt	nt	nt
COc1ccc(NC(=O)c2ccc3oc(=O)c(S(=O)(=O)c4ccc(C)cc4)cc3c2)cc1OC	-5.5	-45.5%	nt	2.3%	i	-24.7%
CCN(CC)c1cc(C)c2cc(NC(=O)/C=C/c3ccccc3Cl)ccc2n1	-1.4	-80.5%	nt	28.2µM*	nt	?
Cc1cc(OCCOCCN(C)C)ccc1Cl	-7.5	11.8%	0.0	-18.4%	i	3.6%
NC1(C(=O)O)CC1	-47.7	-8.3%	-75.3*	-1.1%	i	6.8%
CC1(C)OC[C@@H]2O[C@@]3(C(=O)O)OC(C)(C)O[C@H]3[C@@H]2O1	3.6	nt	nt	-1.4%	i	nt
CCC1(C2CCN(Cc3cccc(Cl)c3)CC2)NC(=O)N(CC2COc3ccccc3O2)C1=O (centres undefined)	nt	nt	nt	nt	i	nt
Clc1ccc(SCCOCCN2CCOCC2)cc1	-23.3	-0.3%	?	nt	i	4.6%
COc1ccc(-c2nc3c4ccccc4ccn3c2Cc2cccc(Cl)c2)cc1OC	1.5	-20.1%	45.2	23.8%	?	-28.5%
Cc1nc(-c2ccc(Cl)cc2)sc1C1(C)CC(c2ccccc2Br)=NO1 (centres undefined)	57.4*	-5.0%	28.2	15.7%	i	-9.9%
CCN1CCN(c2sc(S(C)(=O)=O)nc2S(=O)(=O)c2ccc(C)cc2)CC1	-6.4	-19.4%	-19.7	nt	i	?
FC(F)(F)c1cnc(Sc2nnc(-c3cccs3)n2CC2CCCO2)c(Cl)c1 (centres undefined)	30.8*	-18.9%	-4.3	2.5%	i	17.4%
COc1ccccc1NC(=O)Nc1nc(C(N)C(C)C)cs1 (centres undefined)	-4.6	-1.5%	1.7	?	i	?
CCOc1ccc(CCNC(=O)Cc2ccc(NC(=O)N3CCSc4ncccc43)cc2)cc1	0.4	-3.0%	nt	nt	nt	0.0%
O=C(CSc1nc(-c2ccc(F)cc2)[nH]c1-c1ccc(F)cc1)Nc1ccc2c(c1)OCCO2	3.9	-57.4%	nt	?	nt	7.94µM*
O=C(CSc1n[nH]c(-c2cccs2)n1)N1CCN(S(=O)(=O)c2ccc3ccccc3c2)CC1	-1.8	0.2%	-69.7*	-13.6%	i	?
CCOC(=O)C(=O)CCCCCCl	nt	nt	nt	8.4%	i	nt
COc1ccc([N+](=O)[O-])cc1C(=O)NC1CCN(Cc2ccccc2)CC1	-20.4	-32.2%	-99.6*	-29.2%	i	0.0%
OC1c2cc(Br)ccc2N=C2CCCN21 (centres undefined)	-3.1	-103.6%	-2.6	nt	15.8µM*	?
CCOc1ccc(-c2cc(C(=O)NCCc3ccc(C)cc3)c3ccccc3n2)cc1	6.6	-10.8%	nt	20.1%	i	0.7%
CC(NCc1ccc2c(c1)OCO2)C(=O)N1CCc2ccccc21 (centres undefined)	-11.7	-34.9%	-107.2*	-11.0%	i	?
SMILES	DRD3 agonist	HepG2 viability	D3 antag	ATXN2 expr inh	ATXN viability	TGFb SMAD3 inh
COc1ccc(C[C@H]2CN3C(=NC[C@H]3C)N2CCNC(=O)c2ccc(C)c(Br)c2)cc1	-47.2	-41.2%	-57.2*	-18.5%	28.2µM*	?
CC(C)CCNC(=O)Nc1ccc2c(c1)N(C)C(=O)c1ccccc1S2	-10.2	-60.2%	nt	?	35.5µM*	22.4µM*
O=c1ccc2cc(S(=O)(=O)NCc3ccc(Cl)cc3)ccc2[nH]1	-3.3	-11.8%	nt	-3.8%	i	-2.3%
COc1cccc(C(C)(O)c2nc(-c3ccc(S(C)(=O)=O)cc3)cs2)c1 (centres undefined)	79.9*	-22.5%	-13.0	-22.5%	i	-20.9%
CC(=O)Nc1ccc(NC(=O)c2nc(S(=O)(=O)Cc3ccccc3)ncc2Cl)cc1	-1.4	-107.6%	-29.4	nt	?	?
CCOC(=O)c1nn(C)c(C)c1Cl	-29.7	3.0%	-71.3*	-0.8%	i	-16.5%
Cc1[nH]n(-c2cccc(Cl)c2)c(=O)c1-c1ccccc1	-1.6	-26.0%	-51.9*	1.5%	i	-6.2%
COc1ccc(CN2C3CCC2CC(NC(=O)c2cc(OC)c(OC)c(OC)c2)C3)cc1 (centres undefined)	-25.4	22.3%	-66.4*	?	i	12.4%
CC1CCN(C(=O)c2[nH]cnc2C(=O)N[C@@H](C)C(=O)OC(C)(C)C)CC1	-4.3	-27.6%	-52.3*	-0.1%	i	7.4%
COc1ccc(-c2nc3ccc(C)cn3c2Cc2ccc(C)cc2)cc1OC	-8.3	-25.4%	-16.4	-14.4%	nt	?
CN1c2ccc([N+](=O)[O-])cc2N(C)C1(C)c1ccccc1 (centres undefined)	-20.2	-9.5%	-62.1*	-11.9%	?	-13.0%
Cn1c(=O)c2c(ncn2CC(=O)OCC(=O)NNC(=O)c2ccc(Cl)cc2)n(C)c1=O	-23.8	1.8%	-124.0*	-1.3%	?	-24.0%
CN1CCN(CCCNC(=O)c2ccc(/C=C3\Oc4ccccc4N(Cc4ccccc4F)C3=O)cc2)CC1	-12.8	-106.2%	0.0	nt	20µM*	17.8µM*
CCN(Cc1ccc2c(c1)OCO2)C(=O)CSc1nc(C)nc2sc(C)c(C)c12	40.2*	-16.5%	60.0	?	?	0.0%
O=C(c1cnn2c1NC(=C1CC1)C=C2C(F)F)N1CCc2ccccc21	nt	-39.3%	nt	nt	nt	-16.9%
CS(=O)(=O)N1CCN(C/C=C/c2ccccc2)CC1	2.5	-18.8%	-7.2	19.8%	i	-15.4%
COC(=O)c1sc(N)c(C(=O)OC)c1COC(=O)c1c(C)noc1C	-64.2	3.4%	-68.9*	-25.8%	?	1.3%
Clc1ccc(SCCOCCN2CCc3ccccc3C2)cc1	-11.3	-34.1%	-88.0*	?	i	?
COc1ccccc1C(=O)NNC1=C(C(=O)C(F)(F)F)CCC1	-34.1	-41.4%	-57.0*	?	?	?
